# A selection: hits, their analogues and other compounds. The true share with any hit is near 3.4%.
# IMPase Li inh = qHTS Assay for Identifying the Cell-Membrane Permeable IMPase Inhibitors: Potentiation with Lithium. CHO-M1 cells, IP1 TR-FRET (IP-One), carbachol + lithium. AID 1457, 2008. hit rate 0.35% among 210,000. Potency, µM (doses to about 59.4 µM), for the others: at the highest dose activity, negative = IMPase inhibition, actives largely listed as inhibitors;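 note: IP1 builds up when IMPase is blocked and the TR-FRET signal falls; potency is the fitted concentration of half-maximal effect; plate controls were basal vehicle for no effect and high inhibitor control for full effect; nearly all actives have a fitted effect of over 50% in size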
#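 Steps: plate 2000 CHO-M1 cells per well and culture 16–30 h; add compound and lithium; incubate 30 min, 37C; add d2-IP1 tracer and Eu cryptate anti-IP1 antibody in lysis buffer; read after 10 min at room temperature.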
# IMPase cell inh = qHTS Assay for Identifying the Cell-Membrane Permeable IMPase Inhibitors. 120,000 tested, under 10 active. AID 901, 2007. inhibition (IP1 accumulation), % at 46.1 µM. Inositol monophosphatase 1 (Rattus norvegicus), P97697. CHO-M1 cells, IP1 accumulation, HTRF TR-FRET ratio; active = well fitted curve in the direction sought with a large enough effect in the signal ratio, not every such curve was filed as active; inconclusive = small, poorly fitted or top-dose-only effect, or a change in a side signal; inactive = no such curve, though single readings can be large or run the other way; the % refers to the signal ratio;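 note: cells stimulated with carbachol in lithium chloride buffer; plate controls were DMSO basal wells for no effect and reference inhibitor wells for full effect; higher means more IMPase inhibition seen as more IP1 and lower FRET ratio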
# Target sequence (P97697 whole entry, looked up): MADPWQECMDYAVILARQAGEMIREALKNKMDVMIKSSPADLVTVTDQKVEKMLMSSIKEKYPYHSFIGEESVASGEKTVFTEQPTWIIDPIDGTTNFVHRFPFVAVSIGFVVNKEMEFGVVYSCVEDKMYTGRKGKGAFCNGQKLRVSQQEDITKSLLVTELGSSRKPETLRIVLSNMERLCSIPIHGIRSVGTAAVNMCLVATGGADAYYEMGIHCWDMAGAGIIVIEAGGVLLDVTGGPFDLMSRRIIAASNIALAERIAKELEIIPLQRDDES
#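 Measured: the HTRF emission ratio (665/620 nm) plus the 620 nm donor channel, each fitted to the Hill equation to give AC50. Cells were CHO-M1 given compounds up to 46 uM and a 30 min carbachol stimulation at 37C.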
# NPSR antagonist = qHTS Assay for Antagonists of the Neuropeptide S Receptor: cAMP Signal Transduction | Q6W5P4 | CHO-NPSR cells, cAMP TR-FRET, antagonist mode | Potency, µM (top dose mostly 38.3 µM), inactives show top-dose activity change, negative = inhibition, hits mostly inhibitors | hit rate 1% among 220,000 | AID 1461, 2008; note: potency is the fitted concentration of half-maximal effect; % is set by controls: 0 for no effect and ±100 for the full control effect; nearly all actives have a fitted effect of over 50% in size
# Target sequence (Q6W5P4 whole entry, looked up): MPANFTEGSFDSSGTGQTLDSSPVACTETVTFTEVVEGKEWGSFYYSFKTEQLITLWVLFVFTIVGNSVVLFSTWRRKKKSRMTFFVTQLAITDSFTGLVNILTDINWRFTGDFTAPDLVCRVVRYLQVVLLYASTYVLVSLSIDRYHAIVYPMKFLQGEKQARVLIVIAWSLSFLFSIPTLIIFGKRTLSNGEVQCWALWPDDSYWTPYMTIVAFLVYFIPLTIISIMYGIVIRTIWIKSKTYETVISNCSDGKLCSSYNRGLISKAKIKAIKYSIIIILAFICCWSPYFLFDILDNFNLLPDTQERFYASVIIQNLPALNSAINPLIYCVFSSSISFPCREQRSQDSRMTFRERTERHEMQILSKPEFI
# HTT ATP protect = qHTS Multiplex Assay to Identify Dual Action Probes in a Cell Model of Huntington: Cytoprotection (ATP). PC12 HTT-Q103 induced, cytoprotection, ATP luminescence, 40 h. Potency, µM (titrated, usually from 56.4 µM), for inactives: cytoprotection (ATP increase), most hits filed as activators. hit rate 0.14% among 230,000. AID 1471, 2008; note: potency is the fitted concentration of half-maximal effect; % of control where 0% means no effect; nearly all actives have a fitted effect of over 45% in size
#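 Compounds added alongside 100 nM tebufenozide, which induces toxic Q103 huntingtin exon 1-GFP in stable PC12 cells; surviving cells quantified by luminescent ATP measurement. Medium: phenol red-free DMEM, 5% equine and 5% calf serum.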
# PNC assembly inh = High Content Assay for Compounds that inhibit the Assembly of the Perinucleolar Compartment; activity change (PNC), negative = inhibition, % at 10 µM; hit rate 3.1% among 140,000; AID 2417, 2010; PC3M PTB-GFP, PNC prevalence imaging, 16 h; active compounds read low;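 active = readout at or below -70, meaning at least 70% loss of cells showing the perinucleolar compartment, a nuclear body marking cancer cells; inconclusive = readout between -30 and a set limit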;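 note: plate controls were DMSO wells for no effect and camptothecin positive control wells for full effect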
#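 Compounds are pinned in duplicate onto adhered PC3M cells stably expressing GFP-tagged PTB and incubated 16 h at 37 C. Cells are then fixed, nuclei stained with Hoechst, and PNC-positive cells counted.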
# HttQ103 aggreg = qHTS Multiplex Assay to Identify Dual Action Probes in a Cell Model of Huntington: Aggregate Formation (GFP). Potency, µM (series often up to 46.1 µM), for inactives: at the highest dose activity change, negative = inhibition, most hits filed as inhibitors. PC12 HttQ103-GFP aggregates, Acumen cytometry, 40 h. hit rate 1.1% among 220,000; note: potency is the fitted concentration of half-maximal effect; % is set by controls: 0 for no effect and ±100 for the full control effect; nearly all actives have a fitted effect of over 60% in size
#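 Aggregate formation scored by laser-scanning cytometer (488 excitation, 500–530 emission) in lysed PC12 cells expressing Q103-GFP after 100 nM tebufenozide induction; library tested in dose series, with ATPLite reagent added in the multiplex.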
# * = called active by the depositor; ? = inconclusive; nt = not tested or not shown; [ ] = remark or other dose. Unless noted, calls come from the whole dose curve; as a rule, active = well fitted curve in the direction sought with a large enough effect; inconclusive = small, poorly fitted or top-dose-only effect, or another doubt; inactive = no such curve, though single readings can be large; an effect the other way counts as inactive or inconclusive.
SMILES,IMPase Li inh,IMPase cell inh,NPSR antagonist,HTT ATP protect,PNC assembly inh,HttQ103 aggreg
O=C(c1ccc(COc2c(F)c(F)c(F)c(F)c2F)o1)N1CCOCC1,8%[38.3 µM],-5,-5%[46.1 µM],19%,?,4%
COc1cc2[nH]c3c(=O)n4c(nc3c2cc1OC)SCCC4,2%,nt,9%,-66%,nt,-22%
CCC/C=C(\CCC)C(NC(=O)Oc1ccc(F)cc1)c1ccc(C(=O)OC)cc1 (stereo not drawn),-2%,nt,nt,5%,nt,nt
COc1ccc(-n2cc(C(=O)c3ccccc3O)cn2)cc1,2%,nt,-11%,-120%,nt,-26%
COc1ccc(NC(=O)CSc2nnnn2-c2ccc(OC)cc2)cc1,23%[38.3 µM],1,-10%[46.1 µM],12%,19,5%
Cc1c2oc3c(C)ccc(C(=O)NC4C(=O)NC(C(C)C)C(=O)N5CCCC5C(=O)N(C)CC(=O)N(C)C(C(C)C)C(=O)OC4C)c3nc-2c(C(=O)NC2C(=O)NC(C(C)C)C(=O)N3CCCC3C(=O)N(C)CC(=O)N(C)C(C(C)C)C(=O)OC2C)c(N)c1=O (stereo not drawn),-8%,nt,nt,-121%,nt,nt
Cn1c(=O)c2c(ncn2CCCc2ccccc2)n(C)c1=O,2%[38.3 µM],5,14%[7.67 µM],0%[10 µM],-89*,-6%
COc1ccc(-c2c(C)nn3c(N)c(C#N)cnc23)cc1OC,10%,nt,11%,-21%[10 µM],nt,-22%[9.22 µM]
CCCCCc1cc(=O)oc2c(C(CCN3CCCCC3)c3cc(OC)c(OC)c(OC)c3)c(OC)cc(OC)c12 (stereo not drawn),nt,nt,10µM*,-20%[10 µM],nt,-9%[9.22 µM]
O=C1C=CC(=O)C(C2=C3C(=O)N(CCc4ccccc4)CC(=O)N3CCC2)=C1,27%,nt,10µM*,nt,49,7.1µM*
CCc1nc(N)c(C#N)c(-c2cccc3ccccc23)c1C,6%,-5,28%[46.1 µM],7%[10 µM],-100*,2%
C/C(N[C@@H]1CSCC1O)=C1/C(=O)CC2[C@@H]1C2(C)C (stereo partly drawn),-4%,nt,nt,-43%,nt,nt
c1cnc(N2CCSCC2)nc1,-10%[38.3 µM],-1,-11%[46.1 µM],-6%,-91*,-10%
CCC(Oc1ccccc1)C(=O)N1CCN(c2ccccn2)CC1 (stereo not drawn),11%[38.3 µM],-6,-15%[46.1 µM],-3%,-132*,7%
CCOC(=O)C1CCCN(C(=O)c2cn(CC)c(=O)c3cc(OC)c(OC)cc23)C1 (stereo not drawn),8%[38.3 µM],5,1%[46.1 µM],-2%,10,14%
CC1CCC(C(=O)NC(C(=O)N2CCc3ccccc3C2)C(C)C)CC1 (stereo not drawn),42%[38.3 µM],7,-18%[46.1 µM],-7%,19,-32%
CCCC/C=C/C(NC(=O)Oc1cccc(C(F)(F)F)c1)c1ccccc1 (stereo not drawn),0%,nt,nt,-68%,nt,nt
CC1=CC(=O)C=C(C)C1=NOS(=O)(=O)c1ccccc1,57%[38.3 µM],?,7.9µM*,-111%,-14,20%[9.22 µM]
CC(=O)Nc1ccc(-c2cc(-c3ccc(NC(C)=O)cc3)nc(-c3ccccc3)n2)cc1,32µM*,3,2%[46.1 µM],-9%,19,27%
CN(C)c1ccc(C(=C2C=CC(=[N+](C)C)C=C2)c2ccc(N(C)C)cc2)cc1,374%,nt,nt,-98%,nt,?
CCCN(CCC)C(=O)Nc1cc(Cl)ccc1OC,nt,nt,?,8%[10 µM],nt,-8%[9.22 µM]
O=C(Nc1ccccc1C(F)(F)F)c1cc(-c2ccccc2O)on1,-2%,2,-8%[46.1 µM],-12%[10 µM],-100*,-10%
Cc1cc(OCC(=O)NC(C)C)cc(C)c1Cl,-2%,-9,18%[46.1 µM],23%[10 µM],-100*,-23%
COC(=O)Cc1ccc(NC(=S)NCCSc2ccc(Cl)cc2)cc1,nt,nt,-28%,8%[10 µM],nt,3%[9.22 µM]
FC(F)(F)c1cccc(Cl)c1,14%,nt,nt,-10%,nt,nt
SMILES,IMPase Li inh,IMPase cell inh,NPSR antagonist,HTT ATP protect,PNC assembly inh,HttQ103 aggreg
Nc1nc(SCCc2ccccc2)c2[nH]cnc2n1,-2%,nt,nt,12%[10 µM],nt,nt
CCCc1nc2ccccc2c(=O)n1/N=C/c1c(C)[nH]n(-c2ccc(C)cc2)c1=O,-11%[38.3 µM],0,-10%[46.1 µM],-6%[0.074 µM],?,18µM*
CCOC(=O)c1sc(NC(=O)CN(CC(C)C)CC(C)C)c(C(=O)OCC)c1C,29%[38.3 µM],2,-10%[46.1 µM],13%,-110*,-21%
CCOC(=O)C1=C(C)NC(=O)NC1c1ccc2c(c1)OCCO2 (stereo not drawn),-10%[38.3 µM],-3,-9%[46.1 µM],1%,-100*,-7%
CCn1nc(C)c(CNC(=O)CCc2nnc(-c3ccc(C(C)=O)s3)o2)c1C,9%,nt,5%,10%[10 µM],nt,1%[9.22 µM]
COC(=O)Cn1c(=NC(=O)c2sc3ccccc3c2Cl)sc2cc(S(N)(=O)=O)ccc21,-17%,nt,-7%,-14%[10 µM],25,10%
c1ccc2c(c1)OC(CCCN1CCCCC1)c1ccccc1S2 (stereo not drawn),19%,8,?,11%[10 µM],-100*,4%
Cc1cc(SC#N)cc(C)c1NC(=O)CCl,-11%,-10,-15%,-31%[10 µM],-115*,0%
CC(=O)N[C@@H](CC(=O)O)C(=O)O,2%,2[20.6 µM],nt,?,nt,nt
c1coc(CNc2nc(-c3ccncc3)cs2)c1,-5%,-6,0%[46.1 µM],-13%[10 µM],426,14µM*
CN(c1ccc(C(=O)NCC2CCCO2)cc1)S(C)(=O)=O (stereo not drawn),60%[38.3 µM],6,3%[46.1 µM],9%,-87*,9%
O=C(O)C1CC=CCC1C(=O)N1CCN(c2nc(-c3ccccc3Cl)c3cc(Br)ccc3n2)CC1 (stereo not drawn),11µM*,?,13µM*,-7%,-5,3%
COc1ccc(S(=O)(=O)N(CC(=O)Nc2ccc3c(c2)OCO3)c2ccc(C)cc2)cc1,nt,0,nt,nt,nt,nt
COc1cccc(N2CC(O)=C(c3nc4ccccc4s3)C2=N)c1,?,nt,-20%,-61%[10 µM],nt,-15%[9.22 µM]
N=c1nc(N2CCCCC2)cc(N)n1O,4%,5,19%,?,-115*,8%
O=C(c1ccco1)N1CCN(C2CCCC2)CC1,-4%,2,-4%[46.1 µM],-6%,-101*,9%
CCOC(=O)c1nn(-c2cccc(C)c2)c2nc(-c3ccccc3)c(C#N)c(=O)n12,4µM*,?,21%[46.1 µM],-19%,-117*,3%
COC(=O)C1=C(C(=O)OC)[C@@H]2Nc3ccccc3[C@@]23C[C@@H](C(=O)OC)N(S(=O)(=O)c2ccc(Br)cc2)C3=N1,11%,nt,nt,-20%[10 µM],nt,nt
COC(=O)c1sccc1NC(=O)Cc1ccc(OC)cc1,0%,0,-4%[46.1 µM],nt,?,40µM*
Cc1cc(=O)oc2c(CN3CCN(C)CC3)c(O)c(Cl)cc12,13µM*,?,3%[46.1 µM],17%[10 µM],?,7%
Cc1nc(Cl)c2c(n1)N(CC(N)=O)C(=O)CO2,2%,nt,8%,nt,-109*,-10%
CCOC(=O)c1c(C)oc2cc(Br)c(OC(C)C(=O)OCC)cc12 (stereo not drawn),10%[38.3 µM],8,-17%[46.1 µM],-5%,-100*,?
O=c1[nH]c(=O)n(C2CC(O)C(CO)O2)cc1F (stereo not drawn),8%,nt,nt,-102%,nt,nt
O=S(=O)(c1ccc(F)cc1)n1ccc2cccnc21,5%,-5,0%[46.1 µM],0%[10 µM],-100*,-3%
